# From ChEMBL document CHEMBL4513136, “CO-ADD screening of CSIC (Spain) compounds”
# Entries with a potency or affinity are not part of this list.
# Experiments:
# Staphylococcus aureus = settings: Concentration 32 ug.mL-1; ASSAY_TEST Inhibition of Bacterial Growth; detection method Absorption (OD600); MEDIA CAMHB; plate type 384well; NBS; CORNING #3640; time 18 hr
# Escherichia coli = settings: Concentration 32 ug.mL-1; ASSAY_TEST Inhibition of Bacterial Growth; detection method Absorption (OD600); MEDIA CAMHB; plate type 384well; NBS; CORNING #3640; time 18 hr
Compound,Inhibition (Staphylococcus aureus) [%],Inhibition (Escherichia coli) [%]
COc1ccc(OC)c(C(=O)/C=C/c2ccc(O)cc2)c1,10.84,-21.08
O=C(Cc1cc(O)ccc1O)Nc1ccc(O)cc1,29.77,-10.96
O=C(Cc1cc(O)ccc1O)Nc1cc(O)ccc1O,22.67,-14.95
COc1ccc(OC)c(C(=O)/C=C/c2c[nH]c3ccc(OC)cc23)c1,20.69,-14.33
CC1C(=O)N(Cc2ccc(OCCN3CCOCC3)cc2)C1(Cc1ccccc1)C(=O)O (stereo unspecified),11.78,-10.5
Oc1ccc(-n2cc(-c3cc(O)ccc3O)nn2)cc1,19.08,-16.85
COC(=O)C1(Cc2ccc(OCc3c(Cl)cccc3Cl)cc2)C(C)C(=O)N1Cc1ccc(OC)cc1 (stereo unspecified),19.17,-12.56
COc1ccc(NC(=O)Cc2cc(OC)ccc2OC)cc1,31.14,-11.77
COc1ccc(C(=O)/C=C/c2ccc(OC)cc2OC)cc1,6.51,-22.4
COc1ccccc1/C=C/C(=O)c1cc(OC)c(OC)cc1OC,26.72,-13.16
Oc1ccc(O)c(-c2cn(-c3ccc(O)c(O)c3)nn2)c1,34.68,-12.66
COc1ccc(CN2C(=O)C(C)C2(Cc2cn(C(=O)OC(C)(C)C)c3ccccc23)C(=O)OC(C)(C)C)cc1 (stereo unspecified),27.02,-6.98
COC(=O)c1c(C(Cc2ccccc2)NC(=O)OCc2ccccc2)[nH]c2ccccc12 (stereo unspecified),22.9,-13.62
